The campaign covered roughly 39,000 compounds. About 500 (1.3%) were called active. The full list was thinned out, with actives kept by preference.
system: S. aureus RN4220; assay: growth inhibition call (relative growth <= 0.2); conditions: 50 µM

SMILES | growth inhibition call
C[C@@H]1CN([C@H](C)CO)C(=O)Cc2cc(NC(=O)CCCCCC(=O)Nc3ccccc3N)ccc2O[C@@H]1CN(C)C(=O)Nc1ccc(C(F)(F)F)cc1 | inactive
CS(=O)(=O)CCNCc1ccc(-c2ccc3ncnc(Nc4ccc(OCc5cccc(F)c5)c(Cl)c4)c3c2)o1 [listing 2 of 2 here] | inactive
C[C@@H]1CN([C@H](C)CO)C(=O)CCCn2cc(nn2)CO[C@H]1CN(C)C(=O)c1ccc(N2CCN(C)CC2)cc1 | inactive
COc1ccc(S(=O)(=O)Nc2ccc3c(c2)C(=O)N([C@@H](C)CO)C[C@@H](C)[C@H](CN(C)C(=O)Nc2ccc4c(c2)OCO4)OCCCC[C@@H](C)O3)cc1 | inactive
CC(=O)Nc1ncc([N+](=O)[O-])s1 | inactive
COC(=O)c1c(-c2c(Cl)cccc2Cl)noc1-c1cnn(-c2cccc(Cl)c2)c1C(F)(F)F | inactive
COc1ccc(NC(=O)Nc2ccc3c(c2)C(=O)N([C@H](C)CO)C[C@H](C)[C@H](CN(C)C(=O)NC(C)C)OCCCC[C@H](C)O3)cc1 | inactive
COc1cc2nc(N3CCCN(Cc4ccccc4)CC3)nc(Nc3ccc(F)c(Cl)c3)c2cc1OC | inactive
CC1(Cn2ccnn2)C(C(=O)O)N2C(=O)CC2S1(=O)=O (configuration not stated) | active
COC(=O)OCOc1c2n(ccc1=O)N([C@@H]1c3ccccc3SCc3c1ccc(F)c3F)[C@@H]1COCCN1C2=O | inactive
C[C@@H]1CN([C@H](C)CO)C(=O)c2cc(NC(=O)C3CC3)ccc2O[C@@H]1CN(C)Cc1ccc(-c2ccccc2)cc1 | inactive
COc1ccc(S(=O)(=O)Nc2ccc3c(c2)C(=O)N([C@@H](C)CO)C[C@@H](C)[C@H](CN(C)Cc2ccc(C(F)(F)F)cc2)OCCCC[C@H](C)O3)cc1 | inactive
Cc1ccc(CN2CCN(CCO)CC2)o1 | inactive
CO[C@@H]1CN(C)C(=O)c2cc(NC(=O)C3CCOCC3)ccc2OC[C@@H](C)N(C(=O)Nc2ccc(C(F)(F)F)cc2)C[C@H]1C | active
C=CC[C@@H](CC(=O)NCCO)C(=O)NC[C@H](OC(=O)[C@@H](CC=C)CC(=O)OC(C)(C)C)c1ccccc1 | inactive
C[C@H]1CN([C@@H](C)CO)C(=O)c2cc(NC(=O)c3ccncc3)ccc2O[C@@H]1CN(C)S(=O)(=O)c1ccc(F)cc1 | inactive
Cc1noc(C)c1S(=O)(=O)Nc1cccc2c1O[C@@H](CN(C)Cc1ccc(C(=O)O)cc1)[C@@H](C)CN([C@H](C)CO)C2=O | inactive
COCC(=O)Nc1ccc2c(c1)C(=O)N(C)C[C@@H](OC)[C@H](C)CN(Cc1cccc(F)c1)[C@H](C)CO2 | inactive
Cc1ccc(S(=O)(=O)Nc2cccc3c2O[C@@H](CN(C)CC2CC2)[C@@H](C)CN([C@H](C)CO)C3=O)cc1 | inactive
O=C(Nc1cc(Cl)ccc1Cl)c1cc(Cl)ccc1NS(=O)(=O)c1ccc(Cl)c([N+](=O)[O-])c1 | active
O=C(C[C@H]1CC[C@@H]2[C@H](COC[C@@H](O)CN2C(=O)Nc2cc(Cl)cc(Cl)c2)O1)N1CCOCC1 | inactive
C[C@H](CO)N1C[C@H](C)[C@H](CN(C)S(=O)(=O)c2ccc(F)cc2)Oc2ncc(-c3ccncc3)cc2C1=O | inactive
C[C@H](CO)N1C[C@H](C)[C@@H](CN(C)Cc2ccc3c(c2)OCO3)Oc2c(NS(=O)(=O)c3cn(C)cn3)cccc2C1=O | inactive

SMILES | growth inhibition call
O=C(N[C@@H](c1ccc(-c2ccccc2)cc1)c1cnccn1)C1CCN(CCOc2ccc(F)cc2)CC1 | active
Cn1cnc(CCNC(=O)C[C@H]2CC[C@@H]3[C@H](COC[C@@H](O)CN3C(=O)Nc3ccc(C(F)(F)F)cc3)O2)c1 | inactive
C[C@H]1CN([C@@H](C)CO)S(=O)(=O)c2ccc(Br)cc2O[C@H]1CN(C)S(=O)(=O)c1ccccc1 | inactive
CCC[C@H]1CN(S(=O)(=O)c2c(C)cc(C)c3nonc23)C[C@@H]1N | inactive
COC(=O)[C@@]12O[C@@H]1[C@H](O[C@@H]1O[C@H](CO)[C@@H](O)[C@H](O)[C@H]1O)C[C@H]1[C@]3(C)C[C@@H](c4ccoc4)OC(=O)[C@H]3CC[C@]12C | inactive
COCC#Cc1ccc2c(c1)O[C@@H](CN(C)S(=O)(=O)c1ccc(OC)cc1)[C@@H](C)CN([C@H](C)CO)S2(=O)=O | inactive
CC1OC(OC2C(Oc3cc(O)c4c(c3)OC(c3ccc(O)cc3)CC4=O)OC(CO)C(O)C2O)C(O)C(O)C1O (configuration not stated) | inactive
C[C@H]1CN([C@@H](C)CO)C(=O)c2cc(NS(=O)(=O)c3cn(C)cn3)ccc2O[C@@H]1CN(C)S(=O)(=O)c1cn(C)cn1 | inactive
C[C@H]1CN([C@@H](C)CO)C(=O)Cc2cc(NS(=O)(=O)c3cccs3)ccc2O[C@@H]1CN(C)C(=O)Nc1cccc2ccccc12 | inactive
C[C@@H]1CN([C@@H](C)CO)C(=O)Cc2cc(NS(=O)(=O)c3cn(C)cn3)ccc2O[C@H]1CN(C)Cc1ccc(C(=O)Nc2ccccc2N)cc1 | inactive
Cc1ccc(S(=O)(=O)N(C)C[C@H]2Oc3c(NS(=O)(=O)c4cn(C)cn4)cccc3C(=O)N([C@@H](C)CO)C[C@H]2C)cc1 | inactive
O=C(Nc1ccc(S(=O)(=O)OCC(F)(F)C(F)(F)C(F)(F)C(F)F)cc1)NC1(C(F)(F)F)Oc2ccccc2O1 | active
Nc1nc(C(=CCC(=O)O)C(=O)NC2C(=O)N3C(C(=O)O)=CCSC23)cs1 (configuration not stated) | active
CC1(C)C(=O)NCCN1C(=O)Cc1ccccc1 | inactive
C[C@@H]1CN([C@@H](C)CO)C(=O)c2cc(NC(=O)CCC(F)(F)F)ccc2O[C@H]1CN(C)C(=O)Nc1ccc(C(F)(F)F)cc1 | inactive
O=C(Nc1ccc(Cl)cc1C(=O)c1ccc(Cl)cc1)c1cc(Br)ccc1NS(=O)(=O)c1ccc(Cl)cc1 | inactive
O=C1CN(N=Cc2ccc(-c3ccc([N+](=O)[O-])cc3)o2)C(=O)[N-]1.[Na+] | inactive
C[C@@H]1CCCCO[C@@H](CN(C)S(=O)(=O)c2ccc(F)cc2)[C@H](C)CN([C@@H](C)CO)C(=O)c2cc(NC(=O)CCC(F)(F)F)ccc2O1 | inactive
O=C(C[C@@H]1CC[C@H]2[C@@H](COC[C@H](O)CN2C(=O)Nc2cc(Cl)cc(Cl)c2)O1)N1CCOCC1 | inactive
C[C@@H]1CN([C@H](C)CO)C(=O)CCCn2nncc2CO[C@@H]1CN(C)C(=O)Nc1ccc(C(F)(F)F)cc1 | inactive
Nc1ncn(C[C@@H](O)CO)c2nc(Br)nc1-2 | inactive
C[C@H]1CN([C@@H](C)CO)C(=O)Cc2cc(NS(=O)(=O)c3ccc(F)cc3)ccc2O[C@@H]1CN(C)C(=O)Nc1cccc2ccccc12 | inactive
O=C(Nc1cc(C(F)(F)F)cc(C(F)(F)F)c1)Nc1c(Br)cc(Br)cc1-c1nn[nH]n1 | active

SMILES | growth inhibition call
C[C@H](CO)N1C[C@H](C)[C@@H](CN(C)Cc2ccc(Cl)c(Cl)c2)Oc2ccc(NC(=O)C3CCCCC3)cc2CC1=O | inactive
Cc1nn(C)c(COc2ccc(N3CCN(S(=O)(=O)N(C)C)CC3)cc2)c1-c1cccc2c(CCCOc3cccc4ccccc34)c(C(=O)O)n(CCN3CCNCC3)c12 | inactive
Cc1ccc(S(=O)(=O)N(C)C[C@@H]2OCCCC[C@@H](C)Oc3ccc(NC(=O)Nc4cccc5ccccc45)cc3C(=O)N([C@@H](C)CO)C[C@@H]2C)cc1 | inactive
CC(C)NC(=O)Nc1ccc2c(c1)C(=O)N([C@H](C)CO)C[C@@H](C)[C@@H](CN(C)C(=O)Nc1ccc(C(F)(F)F)cc1)OCCCC[C@@H](C)O2 | inactive
CNC(=O)Cc1ccccc1 | inactive
COc1ccc(NC(=O)N(C)C[C@H]2Oc3ccc(NC(=O)C4CC4)cc3C(=O)N([C@@H](C)CO)C[C@@H]2C)cc1 | inactive
CCCCC(=O)OCC(=O)[C@]1(O)Cc2c(O)c3c(c(O)c2[C@@H](O[C@H]2C[C@H](NC(=O)C(F)(F)F)[C@H](O)[C@H](C)O2)C1)C(=O)c1c(OC)cccc1C3=O | inactive
COc1ccc(CN2C[C@H](C)[C@@H](OC)CN(C)C(=O)c3ccc(NC(=O)c4nc5ccccc5s4)cc3OC[C@H]2C)cc1 | inactive
CC(=O)c1c(O)c(C)c(O)c2c1OC1=CC(=O)C(C(C)=O)C(=O)C12C (configuration not stated) | active
CCC(CC)c1nc(Nc2ccccc2)c2ccccc2n1 | active
Cc1noc(C)c1S(=O)(=O)Nc1ccc2c(c1)C(=O)N([C@@H](C)CO)C[C@H](C)[C@H](CN(C)Cc1ccccc1)OCCCC[C@@H](C)O2 | inactive
COc1ccc(NC(=O)N(C)C[C@@H]2OCCCC[C@H](C)Oc3ccc(NS(=O)(=O)c4ccc(C)cc4)cc3C(=O)N([C@H](C)CO)C[C@H]2C)cc1 | inactive
Cc1noc(C)c1NC(=O)Nc1ccc2c(c1)CC(=O)N([C@H](C)CO)C[C@@H](C)[C@@H](CN(C)C(=O)Nc1ccc(C(F)(F)F)cc1)O2 | inactive
CN(C)C1C(O)=C(C(N)=O)C(=O)C2(O)C(O)=C3C(=O)c4c(O)cccc4C(C)(O)C3CC12.Cl (configuration not stated) | inactive
Cc1ccc(S(=O)(=O)N(c2cccc(-n3cc(CCC(=O)NO)nn3)c2)S(=O)(=O)c2ccc(C)cc2)cc1 | active
CCN(CC)CCS(=O)(=O)[C@@H]1CCN2C(=O)c3coc(n3)CC(=O)C[C@H](O)/C=C(C)/C=C\CNC(=O)/C=C/[C@@H](C)[C@H](C(C)C)OC(=O)[C@@H]12 | active
COc1ccc(NC(=O)Nc2cccc3c2O[C@@H](CN(C)S(C)(=O)=O)[C@H](C)CN([C@@H](C)CO)C3=O)cc1 | inactive
Cc1ccc(S(=O)(=O)Nc2ccc3c(c2)C(=O)N([C@H](C)CO)C[C@@H](C)[C@@H](CN(C)Cc2ccc4c(c2)OCO4)OCCCC[C@@H](C)O3)cc1 | inactive
COc1ccc(NC(=O)N(C)C[C@H]2OCCCC[C@@H](C)Oc3ccc(NS(=O)(=O)c4ccc(OC)cc4)cc3C(=O)N([C@@H](C)CO)C[C@@H]2C)cc1 | inactive
C/C=C/c1ccc2c(c1)O[C@@H](CN(C)C(=O)c1ccc3c(c1)OCO3)[C@@H](C)CN([C@@H](C)CO)S2(=O)=O | inactive
CS(=O)(=O)CCNCc1ccc(-c2ccc3ncnc(Nc4ccc(OCc5cccc(F)c5)c(Cl)c4)c3c2)o1 [listing 1 of 2 here] | inactive

From the antibiotic and cytotoxicity screens of Wong et al. (2023)
